Screening results deposited in PubChem BioAssay by Johns Hopkins Ion Channel Center.
Sampled rows, rich in hits. Any-hit rate of the full collection: about 1.6%.
KCNQ2 enhance – potentiators of rat KCNQ2 potassium channel | CHO-K1 KCNQ2, FluxOR thallium flux fluorescence; active compounds read high | B-score at 10 µM | 310,000 compounds, 0.54% hits | AID 2239;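 active = fluorescence ratio B-score at least 3 SD of library B-scores, with initial fluorescence B-score within 3 of them, cut at about 5.3 in these data; same plate scores as AID 2156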;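 also: B-score of peak minus minimum over baseline fluorescence ratio after K+ and Tl+ stimulus; positive B-score means potentiation of KCNQ2 with more thallium influx and brighter signal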
Target sequence (O88943 whole entry, looked up): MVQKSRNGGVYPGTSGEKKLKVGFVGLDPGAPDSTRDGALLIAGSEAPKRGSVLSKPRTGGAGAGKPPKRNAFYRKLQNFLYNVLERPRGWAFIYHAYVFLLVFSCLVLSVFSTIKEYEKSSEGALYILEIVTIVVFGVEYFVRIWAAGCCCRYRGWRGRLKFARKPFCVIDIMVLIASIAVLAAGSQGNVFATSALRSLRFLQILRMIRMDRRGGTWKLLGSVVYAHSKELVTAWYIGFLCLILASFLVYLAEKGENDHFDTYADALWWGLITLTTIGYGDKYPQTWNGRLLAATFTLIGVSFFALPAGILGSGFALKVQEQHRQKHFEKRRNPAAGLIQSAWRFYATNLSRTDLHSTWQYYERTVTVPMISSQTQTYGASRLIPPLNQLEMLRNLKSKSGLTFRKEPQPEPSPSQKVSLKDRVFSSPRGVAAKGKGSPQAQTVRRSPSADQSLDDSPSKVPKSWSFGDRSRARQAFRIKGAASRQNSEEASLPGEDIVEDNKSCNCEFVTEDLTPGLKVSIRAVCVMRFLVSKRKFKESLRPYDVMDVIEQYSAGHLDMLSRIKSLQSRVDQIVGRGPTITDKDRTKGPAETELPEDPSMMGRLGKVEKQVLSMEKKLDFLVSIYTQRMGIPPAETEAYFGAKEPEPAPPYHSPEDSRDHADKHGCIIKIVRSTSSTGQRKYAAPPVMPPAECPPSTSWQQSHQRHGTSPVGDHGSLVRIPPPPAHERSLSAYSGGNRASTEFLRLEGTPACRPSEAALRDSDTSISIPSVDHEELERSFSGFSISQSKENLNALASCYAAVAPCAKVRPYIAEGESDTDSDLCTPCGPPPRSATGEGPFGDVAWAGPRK
KCNQ2 inh – KCNQ2 (rat) channel inhibition; CHO-K1 KCNQ2, FluxOR thallium flux, 20 min; active compounds read low; B-score at 10 µM; 310,000 compounds, 1.1% hits; AID 2156;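 active = fluorescence ratio B-score at most minus 3 library SDs, with starting brightness B-score within 2 library SDs, cut at about -5.5 in these data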
Large screens that a line does not name were inactive.

CCCCn1c(N)c(N(CCOC)C(=O)COc2ccc(OCC)cc2)c(=O)[nH]c1=O	none
Cc1cc2oc(=O)cc(CN(C)Cc3cccc(F)c3)c2cc1C	none
O=C(Nc1ccccc1)c1cc(S(=O)(=O)N2CCSCC2)ccc1Cl	none (no result: KCNQ2 enhance)
Cc1ccc(C(c2nnnn2CCc2ccccc2)N2CCSCC2)cc1 (stereo not given)	none
COc1ccc(S(=O)(=O)N(C)CC(=O)NC2CCCCC2)cc1Cl	none
COc1ccc(N2CC(C(=O)Nc3nnc(SCC(=O)NCC4CCCO4)s3)CC2=O)cc1 (stereo not given)	none
Cc1ccc(-c2nc3ccccc3c(C(=O)NCc3cccs3)c2C)cc1	KCNQ2 inh -6.58
COP(=O)(OC)c1nc(-c2cccc3ccccc23)oc1N1CCCCC1	none (no result: KCNQ2 enhance)
Cc1ccc(/C=N/N2CCN(Cc3ccc(Cl)cc3)CC2)o1	none (no result: KCNQ2 enhance)
O=S(=O)(Nc1ccncc1)c1cc(Cl)c(Cl)cc1Cl	none
O=C(c1cc(-c2cccnc2)nc2ccc(Cl)cc12)N1CCN(S(=O)(=O)c2cccs2)CC1	none (no result: KCNQ2 enhance)
O=S(=O)(NC1c2cccc3cccc(c23)C1Sc1ncccn1)c1ccccc1 (stereo not given)	KCNQ2 inh -6.4
CC(C)(C)NC(=O)C(=O)NNC(=O)c1ccc(C(C)(C)C)cc1	KCNQ2 enhance 12
Oc1ccc2ccccc2c1CNc1ccc(Br)cn1	KCNQ2 inh -6.18
O=C(Nc1nnc(C2CC2)s1)C1Cc2ccccc2CN1S(=O)(=O)c1ccccc1F (stereo not given)	none (no result: KCNQ2 enhance)
COc1ccc(-c2nc(NC(=O)c3n[nH]c(=O)c4ccccc34)sc2C)cc1	none (no result: KCNQ2 enhance)
Cc1ccc(SCCNC(=O)/C=C/c2ccc([N+](=O)[O-])cc2)cc1	KCNQ2 enhance 6.2
O=C(Nc1cc(Cl)ccc1-n1cncn1)c1ccc([N+](=O)[O-])o1	none
COc1ccc(C2=NS(=O)(=O)N(C)C(C(=O)Nc3ccc(F)cc3F)=C2)cc1	none (no result: KCNQ2 enhance)
Cc1cc(O)ccc1N1C(=O)c2cccc3cc([N+](=O)[O-])cc(c23)C1=O	none (no result: KCNQ2 enhance)
O=C(NC1CCCC1)C(c1ccccc1)N(Cc1ccc2c(c1)OCO2)C(=O)Cc1cccs1 (stereo not given)	none
Cc1cccc(OCC(=O)Nc2ccccc2N2CCN(C(=O)C(C)C)CC2)c1C	KCNQ2 inh -5.85
O=C(NNC(=O)c1cccnc1Cl)c1ccc(F)cc1	none
Cc1ccccc1-c1nc(C#N)c(N2CCC(C)CC2)o1	KCNQ2 inh -8.1
C=CCNc1nnc(SCC(=O)N2CCC(C(N)=O)CC2)s1	none
CC(O)c1nc2ccccc2n1CCCCOc1ccccc1 (stereo not given)	none
O=C1CSC(=S)N1/N=C/c1cc(Br)c(O)c(Br)c1	none (no result: KCNQ2 enhance)
CC(C)CC(COCc1ccc(F)cc1)N1CCN(C(=O)c2cccc(C(F)(F)F)c2)CCC1=O (stereo not given)	KCNQ2 inh -6.06
Fc1ccc(C(c2nnnn2C2CCCC2)N(Cc2ccco2)CC2CCCO2)cc1 (stereo not given)	none (no result: KCNQ2 enhance)
CCCCOc1ccccc1C(=O)N(Cc1ccco1)C1CCS(=O)(=O)C1 (stereo not given)	none (no result: KCNQ2 enhance)
Cc1cccc(C(C)C)c1NC(=O)C(C)OC(=O)Cc1n[nH]c(=O)c2ccccc12 (stereo not given)	KCNQ2 inh -6.7
CCOC(=O)CSc1nc2ccccc2c(=O)n1C1CCCC1	KCNQ2 inh -5.8
CSc1ccc(S(=O)(=O)NCC(=O)OCC(=O)NCc2cccs2)cc1[N+](=O)[O-]	none
COc1cccc(C(=O)NCCCn2ccnc2)c1	none (no result: KCNQ2 enhance)
CCC(=O)N1CCN=C1SCc1cccc(C(F)(F)F)c1	none
COc1ccc2nc(SC(C(=O)c3ccccc3)c3ccccc3)nc(C)c2c1 (stereo not given)	KCNQ2 inh -5.6
CCC(C)(C)n1nnnc1C(c1ccc(C)cc1)N1CCSCC1 (stereo not given)	none (no result: KCNQ2 enhance)
CC(=O)c1cccc(NC(=O)CSc2nnc(C(C)N(C)C)n2Cc2ccccc2)c1 (stereo not given)	none (no result: KCNQ2 enhance)
CCO/N=C(\C)c1c(O)c2ccccc2n(C)c1=O	none
CC(=O)Nc1ccc(NC(=O)CC23CC4CC(CC(C4)C2)C3)cc1	none
COc1cccc(-c2nn(-c3ccc(C)cc3)cc2C(=O)N2CCc3cc(OC)c(OC)cc3C2)c1	KCNQ2 inh -6.2
CSCC[C@H](NC(=O)c1nn(C)c(=O)c2ccccc12)c1nc2ccccc2[nH]1	none (no result: KCNQ2 enhance)
CC1CCCN(C(=O)C(Cc2ccccc2)n2cccc2)C1 (stereo not given)	KCNQ2 inh -6.45
CCN(CC)C(=O)CSc1nnc(-c2ccccn2)n1-c1ccc(C)c(C)c1	none
CN(C(=O)C(Cl)Cl)C1CC2C=CC1C2 (stereo not given)	none (no result: KCNQ2 enhance)
COc1ccccc1NC(=O)CNC(c1ccccc1)c1ccccc1	KCNQ2 inh -6.1
CC1CCN(C(=O)C(C)NCc2ccc(F)cc2)CC1 (stereo not given)	none
O=C(COc1ccccc1)NCC(c1ccco1)N1CCN(c2ccc(F)cc2)CC1 (stereo not given)	none (no result: KCNQ2 enhance)
COc1cccc(CN2CCN(C(=O)c3cc(-c4cccnc4)nc4ccc(C)cc34)CC2)c1	KCNQ2 inh -7.35
COc1ccc(/C=C/C(=O)OCC(=O)NC(=O)NC(C)(C)C)cc1	none
